M1 ag parental = counter-screen for M1 agonists: effect in parental CHO-K1 cells; Fluo-8 calcium fluorescence; scaled to maximal ATP response, vehicle zero; activation, % at 3 µM; 360,000 compounds, 0.48% hits; AID 602248; in the data active = activation above about 15%;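 also: untransfected CHO-K1 host cells lacking M1 receptor as counterscreen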
CHO-K1 Ca antag = M1 antagonist counterscreen hit in parental CHO-K1 cells | 360,000 compounds, 0.6% hits | inhibition, % at 3 µM | ATP-induced calcium, Fluo-8 fluorescence | AID 602250;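 active = inhibition above a per-plate cutoff, the plate's mean sample inhibition plus 3 SD, cut at about 24% in these data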;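 also: 0% = DMSO plus EC80 ATP and 100% = DMSO alone without ATP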
M1 antag = blocks human M1 muscarinic receptor; P11229; CHO-K1 hM1, Fluo-8 calcium fluorescence, ACh EC80 antagonist; inhibition, % at 3 µM; 360,000 compounds, 1.3% hits; AID 588852;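 active = percent inhibition above its own plate's cutoff, namely the mean of that plate's compound wells plus 3 SD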;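 also: peak over basal fluorescence ratio during 140 s after agonist addition; 0% = ACh EC80 plus DMSO and 100% = DMSO alone without agonist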
Target sequence (P11229 whole entry, looked up): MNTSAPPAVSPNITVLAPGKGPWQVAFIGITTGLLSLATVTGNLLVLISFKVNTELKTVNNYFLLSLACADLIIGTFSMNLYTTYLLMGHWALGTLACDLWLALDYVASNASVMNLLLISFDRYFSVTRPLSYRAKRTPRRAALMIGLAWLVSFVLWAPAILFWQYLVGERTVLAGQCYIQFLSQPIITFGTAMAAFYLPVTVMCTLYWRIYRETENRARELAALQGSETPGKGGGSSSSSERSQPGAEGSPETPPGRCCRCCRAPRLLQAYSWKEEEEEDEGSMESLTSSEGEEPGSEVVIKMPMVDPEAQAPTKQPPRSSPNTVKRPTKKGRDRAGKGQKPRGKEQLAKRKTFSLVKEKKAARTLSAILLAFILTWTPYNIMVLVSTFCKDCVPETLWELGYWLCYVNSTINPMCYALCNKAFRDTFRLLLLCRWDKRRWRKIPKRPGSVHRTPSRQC
M1 PAM = potentiates human M1 receptor response to acetylcholine; activation, % at 3 µM; P11229; CHO-K1 hM1, Fluo-8 calcium fluorescence, ACh EC20; 0% = ACh EC20, 100% = maximal ACh; 360,000 compounds, 0.088% hits; in the data active = activation above about 19%, passing the limit was not always enough
M1 ag = activates human CHRM1 receptor; CHO-K1 hM1, Fluo-8 calcium fluorescence, agonist mode; 0% DMSO, 100% acetylcholine EC100; P11229; activation, % at 3 µM; 360,000 compounds, 0.33% hits; AID 588814;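 active = activation above the run's mean compound activation plus 3 SD, cut at about 16% in these data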;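 also: peak over basal fluorescence ratio within a 140 s kinetic read after compound addition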
CHO-K1 Ca PAM = counter-screen for M1 PAMs: effect in parental CHO-K1 cells | ATP EC20, Fluo-8 calcium fluorescence; 0% at ATP EC20, 100% at ATP max | activation, % at 3 µM | 360,000 compounds, 0.02% hits;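 active = activation above the run cutoff, the mean activation of all test compounds plus 3 SD, cut at about 40% in these data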;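 also: peak over basal fluorescence ratio in a 140 s read after ATP addition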
Starred values were filed as active, the others as inactive; · = not tested or not shown; ! = a repeat was not active. The list is not random: actives were taken first. Their share in the collection is about 2.3%.

SMILES	M1 ag parental	CHO-K1 Ca antag	M1 antag	M1 PAM	M1 ag	CHO-K1 Ca PAM
COc1cc2c(cc1OC)C(c1ccc([N+](=O)[O-])cc1)N(C(C)=O)CC2 (centres undefined)	16*	-3	-3	0	4	16
CCCCN1CC(N2CCN(CCO)CC2)CS1(=O)=O (centres undefined)	0	17	-1	17	20*	9
Cc1c(C(=O)N2CCN(S(=O)(=O)c3ccccc3F)CC2)oc2c(Cl)cccc12	1	-11	1	20	16*	5
CCN=C1SC(CC(=O)Nc2ccccc2)C(=O)N1CC (centres undefined)	8	-5	29*!	-16	2	14
COc1ccccc1N(C)S(=O)(=O)c1ccc(C(=O)Nc2cc(F)ccc2C)cc1	4	-2	20	-15	0	0
COc1ccc(Nc2ccnc3ccccc23)cc1	0	-9	-9	0	25*	10
CC(C)(C)NC(=O)CSc1nc2ccc(NC(=O)CSc3nnnn3Cc3ccccc3)cc2s1	6	16	19*	-8	3	12
CCc1nc2ccc(C(=O)NCCOc3ccc(OC)cc3)cn2c1N(C)Cc1cccs1	2	7	-4	5	-6	-12
O=C(CCN1C(=O)/C(=C\c2cccs2)SC1=S)Nc1ccc(C(=O)O)cc1	1	-4	-1	6	-3	1
Cc1cc(N2CCC(C)CC2)c(F)cc1[N+](=O)[O-]	0	-7	-1	5	-4	10
COc1cc(OC)cc(-c2cc3nc(C)c(CCC(=O)O)c(C)n3n2)c1	0	39*	-8	5	2	-10
CC(OC(=O)c1cc(Br)ccc1O)C(=O)Nc1ccc(S(=O)(=O)N2CCCC2)cc1 (centres undefined)	7	8	16	-1	2	-30
O=C(CN(CC1CCCO1)C(=O)CNS(=O)(=O)c1ccc(F)cc1)NC1CCCCC1 (centres undefined)	1	-14	-22	14	-4	12
O=C(Nc1ccncc1)c1ccccc1F	0	-6	-19	3	-2	1
O=C1CC(=C(c2ccccc2)c2ccccc2)C(=O)N1CCCCN1CCN(c2ccccc2)CC1	0	-13	73*	-22	-5	15
CC1(C#CC[N+]2(C)CCCCC2)CCC2C(O1)c1ccccc1OC2(C)C (centres undefined)	0	-20	82*	-5	103*	17
Cc1cccc(OCC(=O)N2CCN(c3nnc(-c4ccccc4)c4ccccc34)CC2)c1	5	-6	57*	-28	-6	9
Oc1cc2c(cc1CN1CCN(c3ncccn3)CC1)OCO2	1	-8	-7	9	-6	17
CC(C)Oc1cccc(C(=O)C2CCCN(Cc3cnn(C(C)C)c3)C2)c1 (centres undefined)	0	-6	12	-17	-13	21
N#Cc1cnn(CC2CCCCC2)c1N	0	30*	1	1	-4	-8
COc1ccc(NC(=O)C2CCN(c3nc(-c4ccc(OC)cc4)no3)CC2)cc1	0	9	18	-12	-4	1
N#C/C(=C\c1ccc(O)cc1)C(=O)NCc1cccc(Cl)c1	17*	-10	-12	10	24*	3
CCCCCOc1ccc(Br)cc1/C(C)=N/NC1=NCCN1	1	-5	6	-16	-4	20
O=C(COC(=O)c1c2c(nc3ccccc13)CCN(Cc1ccccc1)C2)Nc1c(F)cccc1F	6	2	36*	-13	-2	4
O=c1n(Cc2ccccc2)c(O)c2n1Cc1ccccc1N=C2c1ccc(C(F)(F)F)cc1	1	-21	-17	-7	-3	3
SMILES	M1 ag parental	CHO-K1 Ca antag	M1 antag	M1 PAM	M1 ag	CHO-K1 Ca PAM
O=C(Nc1nnc(S(=O)(=O)N2CCCCCC2)s1)c1ccccc1F	4	1	31*	-16	0	-10
CC(C)(C)NC(=S)NNC(=O)[C@H]1C[C@@H]1c1ccccc1	2	-7	11	2	-3	16
COc1ccc(C(=O)c2cn(-c3cccc(Br)c3)nc2C(C)=O)cc1	1	-8	-6	9	-1	17
Nn1c(COc2cccc(Cl)c2)nc2ccccc2c1=O	25*	2	7	-3	-6	11
CC(C)(C)C(=O)Nc1ccc(Sc2ccc([N+](=O)[O-])cc2)cc1	11	20	35*	-23	-6	-7
CCOC(=O)CC1(NC(=O)c2cc(COc3cccc(OC)c3)on2)CCCCC1	8	-7	17	-10	0	-1
Cc1cc(C(=O)COC(=O)c2ccc(O)cc2O)c(C)n1-c1ccc(OC(F)F)cc1	3	29*	27	-11	1	-24
CC(C)c1ccc(CCNC(=O)c2cccc(S(=O)(=O)N3CCN(C)CC3)c2)cc1	16*	-2	-2	-2	3	10
O=C(CSc1ccc(Cl)cc1)N1N=CCC1c1ccccc1 (centres undefined)	2	-7	1	-7	-6	12
COC(=O)c1cccc(NC(=O)NC(=O)c2ccc(Cl)cc2)c1	1	-17	-18	8	-1	25
CCN1/C(=C/c2ccc3cc(C)ccc3[n+]2CC)Sc2ccccc21	36*	58*	66*	-19	47*	-8
O=C1C(=C2CCc3ccccc32)Cc2ccccc21	0	-7	-17	6	-6	-5
Cc1cc(C)cc(NS(=O)(=O)CCCS(=O)(=O)Nc2cc(C)cc(C)c2)c1	1	-15	-5	2	1	15
Cc1ccccc1OCCN1CCC(Cc2ccccc2)CC1	4	-19	9	-11	-3	29
CCN(CC)CCNC(=O)c1ccc(NC(=O)c2cn(-c3ccc(F)cc3)nc2-c2cccc(OC)c2)cc1	1	-11	99*	-31	-11	14
Nn1c(SCC(=O)N2CCCC2)nnc1-c1cccs1	0	27*	-5	3	-4	-11
CC(=O)OCC(=O)[C@@]1(O)CC[C@H]2[C@@H]3CCC4=CC(=O)C=C[C@]4(C)[C@@]3(Cl)[C@@H](Cl)C[C@@]21C	0	-16	-21	-14	37*	22
COC(=O)c1cc(NC(=S)NC(=O)c2ccccc2)ccc1N1CCOCC1	1	-8	-8	7	0	12
Cn1nnnc1Sc1ncnc2scc(-c3ccc([N+](=O)[O-])cc3)c12	0	3	11	-2	-12	-21

Compound activity (PubChem)
